The panel holds about 83,000 compounds, 20% with a hit somewhere; the sample as a whole holds those more often.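 Negative percent growth values reflect cell death: -40 means 40% of the cells present at the start died, and -100 means all died.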 Values without a mark were called inactive. Activity calls are given as the source filed them.
test system: T-47D breast; test: NCI-60 one-dose screen, 48 h (100 = growth as untreated, 0 = no growth, -100 = all killed); conditions: 10 µM unless noted
Experimental: Growth inhibition of the T-47D human tumor cell line is measured as a screen for anti-cancer activity. Cells are grown in 96 well plates and exposed to the test compound for 48 hours. Compounds are tested at a single concentration, which is 10^-5 M for most compounds. The reported endpoint is percent growth (GI% or GIPRCNT), where numbers from 0 - 100% represent growth inhibition, and numbers from -100% - 0 represent cell death. For example, a value of 40 represents 60% growth inhibition. A value of 0 means no net growth occurred over the course of the experiment. A value of -40 indicates 40% of cells at the beginning of the experiment died by the end of the experiment. A value of -100 means all cells are dead at the end of the experiment.
NCI-60 Human Tumor Cell Lines Screen was performed using the standard one-dose NCI protocol, which is described in more detail at https://dtp.cancer.gov/discovery_development/nci-60/default.htm.
Compounds with GIPRCNT values below 10 were considered active. Activity score was based on GIPRCNT using the following formula: […]
Score is 0 for GIPRCNT values of 100 or above, 50 for GIPRCNT values of 0, and 100 for GIPRCNT values of -100.

| Structure (SMILES) | growth |
| --- | --- |
| COc1ccc(CNCCCN2C(=O)c3ccc4c5c(ccc(c35)C2=O)C(=O)N(CCCNCCCCNCCCN)C4=O)c(OC)c1OC | -44.4% (active) |
| CCOC(=O)C1=C(C)NC(C)=C(C(=O)OCC)C1(C)C | 95% |
| Clc1ccc(-c2nc3ccccc3s2)cc1Cl | 61.3% |
| CCN(CC)c1ccc(/C=C2\Oc3ccc(O)c(I)c3C2=O)cc1 | 55.1% |
| Cc1ccc(Cc2c(C=O)nc(N)[nH]c2=O)c2ccccc12 | 95.5% |
| COc1ccc(C(=O)N2NC(=O)/C(=C/c3cn(-c4ccccc4)nc3-c3ccccc3)N=C2c2ccccc2)cc1 | 97.6% |
| CC(C)C(C(=O)NCCN1CCOCC1)N1C(=O)/C(=C/c2ccc(Br)cc2)SC1=S (stereo not given) | 94.1% |
| CCCN=C1NC(=O)/C(=C/c2nc(-c3ccc(OC)cc3)n3ccccc23)S1 | 87.3% |
| CCCCC(CC)OC(=O)C(Br)CC (stereo not given) | 103% |
| O=Nc1c(-c2cccc([N+](=O)[O-])c2)nc2ncccn12 | 73% |
| Cc1cc(N/N=C/c2nc(-c3ccc(Br)cc3)oc2C)c2cc(Cl)ccc2n1 | 95.8% |
| COc1cc(-c2nn(-c3cccc(NC(=O)c4ccc(Cl)c(C(F)(F)F)c4)c3)cc2-c2ccncc2)ccc1Cl | 26.2% |
| Fc1ccc(CNCCNc2ncnc3c2cnn3-c2ccccc2)cc1 | 83.7% |
| O=C(CCl)N(C1CCCCC1)C1CCCCC1 | 101% |
| COC1=C(OC)C(=O)C(CCCCCCCCCC[P+](c2ccccc2)(c2ccccc2)c2ccccc2)=C(C)C1=O | -59% (active) |
| Oc1ccccc1/C=N/NC(=S)NC1CC2C=CC1C2 (stereo not given) | 79.9% |
| CCCCNC(=O)Oc1ccc(/C(=C(\C)c2ccccc2)c2ccc(OCCN(CC)CC)cc2)cc1 | 40.3% |
| C1=Cc2ccccc2N(c2nnc(-c3ccccc3)o2)c2ccccc21 | 100% |
| COc1ccc2c(c1)OC1=C(C(=O)OC1)C2c1cc(OC)c2c(c1)OCO2 (stereo not given) | 52.1% |
| O=C(O)c1cn(C2CC2)c2cc(N3CCN(C(=O)/C=C/c4ccc(Cl)cc4)CC3)c(F)cc2c1=O | 65.5% |

| Structure (SMILES) | growth |
| --- | --- |
| COc1c2occc2c(OC)c2c(=O)c(-c3cc(-c4ccc(F)cc4)c(C#N)c(N)n3)c(C)oc12 | 30.7% |
| Cc1ccc(N2CCN(C(C)C(N)=O)CC2)cc1 (stereo not given) | 102% |
| C=C1CCC2C(C)(CO)C(O)CCC2(C)C1CC(NCc1ccccc1)C1=CCOC1=O (stereo not given) | 97.7% |
| CO[C@H]1NC(=O)N(S(=O)(=O)c2ccc(Cl)cc2)[C@@H]1OC | 105% |
| C/C=C/C1=CN2C(=O)c3cc(OC4OC(C)C(NC)C(C)(O)C4O)c(C)cc3N=C[C@@H]2C1 (stereo not given in full) | -4.57% (active) |
| CN1C=CN(Cc2ccc(-c3ccccn3)nc2)[CH-]1.CN1C=CN(Cc2ccc(-c3ccccn3)nc2)[CH-]1.[Au+3] | 40.2% |
| CCOC(=O)c1c(/N=C2\SC(=O)/C(=C\C(=O)OC)N2NC)sc2c1CCN(C(=O)OCC)C2 | 93.4% |
| COc1cc2c(cc1OCCCN1CCN(CCCn3c4ccccc4c4ccccc43)CC1)N=C[C@@H]1CCCN1C2=O | -31.1% (active) |
| O=C1Nc2ccc(Cl)cc2C12Nc1cc(Cl)ccc1S2 (stereo not given) | 33.8% |
| COc1ccc(OC)c(C2OC(c3ccc4ccccc4c3O)=NN2C(C)=O)c1 (stereo not given) | 63.7% |
| Nc1ncnc2c1c(-c1ccc(Oc3ccccc3)cc1)nn2C[C@@H]1SSC[C@@H]1O | -30.9% (active) |
| COP(=O)(OC)/C(=N\NS(=O)(=O)c1ccc(C)cc1)c1ccccc1 | 94.7% |
| COc1ccc(C(=O)c2cc(OC)c3c(c2)OCO3)cc1O | 56.9% |
| COC(=O)c1cccc2c1N(C)c1c(cccc1C(=O)OC)CC2 | 95.6% |
| FC(F)(F)c1cccc(-c2cn3c(ccc4ccccc43)n2)c1 | 46.5% |
| CCCC(=O)Oc1ccc(/C(=C(\C)c2ccccc2)c2ccc(OCCN(CC)CC)cc2)cc1 | 46.8% |
| N[C@H]1CN(C(=O)c2cc3cc(Br)c(F)c(F)c3[nH]2)C[C@@H]1O | 91.3% |
| N=C(N)c1ccc(-c2ccc(-c3ccc(-c4cccs4)s3)s2)cc1 | 76% |
| COc1cc(/C=C/C(=O)c2ccc(Nc3ncnc4cc(OC)c(OC)cc34)cc2)cc(OC)c1 | 100% |
| Cc1cc(C2(c3cc(C)c(O)cc3C)OS(=O)(=O)c3ccccc32)c(C)cc1O | 102% |

Source: PubChem BioAssay (NCI)
